The record followed here is PubChem BioAssay (NCATS).

SMILES strings stand for the structures. Inconclusive results are not listed. Where a call stands in place of a potency, no number is given. A number with no mark means an inactive call. Calls of active or inactive are those of the source. Calls come from the whole dose curve; tested in HEK293 reporter line. Starred links: 1 amine or outer side, 2 acyl side, 3 side chain; linkers in the order of their positions; H or OH if unused. Positions of bridges follow the written chain, without caps; N, C: chain ends. Non-standard residues stand in square brackets, D forms with d. Residues, ends and D or L forms follow the SMILES beside them. ξ: configuration not given here. *: point of attachment. ΔAla(3-NHCONH2) = NC(=O)NC=C(N)C(=O)O; X1 = NC1=NCCC(C(N[*:1])C(=O)[*:2])N1; ξβ3hOrn = NCCCC(N)CC(=O)*; Dap = NC[CH](N)C(=O)O

One experiment can be described thus: qHTS for Inhibitors of the Functional Ribonucleoprotein Complex (vRNP) of Lassa (LASV) Arenavirus: LASV Primary Screen - GLuc reporter signal (AID 1347082). Note: nearly all actives have a fitted effect of over 60% in size. The note with it: LASV minigenome vRNP, Gaussia luciferase reporter; series mostly up to 57.5 µM. In general terms: In qHTS, concentration-response curves come from the screen itself.
As to `CC(C)(O)c1ccccc1CC[C@@H](SCC1(CC(=O)O)CC1)c1cccc(/C=C/c2ccc3ccc(Cl)cc3n2)c1`, the Potency entry was “inactive”.

`CC[C@@H](CO)NCCN[C@@H](CC)CO`: the Potency entry was “inactive”.

With `Fc1ccc([C@@H]2CCNC[C@H]2COc2ccc3c(c2)OCO3)cc1`, the Potency entry is “inactive”.

On to `Cc1[nH]c(=O)c(C#N)cc1-c1ccncc1`, for which the Potency entry is “inactive”.

Regarding `CN(C)CCOC(c1ccc(Cl)cc1)c1ccccn1` (stereo not drawn), the Potency entry was “inactive”.

For the compound `CCOC(=O)c1ncn2c1CN(C)C(=O)c1cc(F)ccc1-2`, the Potency result is “inactive”.

Consider `CO/N=C(\C(=O)N[C@@H]1C(=O)N2C(C(=O)O)=C(CSc3nc(=O)c(O)nn3C)CS[C@H]12)c1csc(N)n1`, for which the Potency entry is “inactive”.

On to `NCCCC(N)CC(=O)NCC1NC(=O)C(CO)NC(=O)C(N)CNC(=O)C(C2CCN=C(N)N2)NC(=O)C(=CNC(N)=O)NC1=O` (stereo not drawn) (H-[Dap]S[Dap](ξβ3hOrn)[ΔAla(3-NHCONH2)][X1]; lactam 1-C; configuration not given here), for which the activity change, negative = inhibition was 2.05% [at 0.757 µM].

Take `CO[C@H]1C=CO[C@@]2(C)Oc3c(C)c(O)c4c(O)c(c(/C=N/N5CCN(C)CC5)c(O)c4c3C2=O)NC(=O)/C(C)=C\C=C[C@H](C)[C@H](O)[C@@H](C)[C@@H](O)[C@@H](C)[C@H](OC(C)=O)[C@@H]1C`: the Potency result is “inactive”.

Consider `CN(C)c1cc(NC(=O)CNC(C)(C)C)c(O)c2c1C[C@@H]1C[C@H]3[C@H](N(C)C)C(=O)C(C(N)=O)=C(O)[C@@]3(O)C(=O)C1=C2O`, for which the Potency result was “inactive”.

For `CCc1ccc(CCOc2ccc(CC3SC(=O)NC3=O)cc2)nc1` (stereo not drawn), the Potency result was “inactive”.

On to `Clc1ccc(C(c2ccccc2Cl)C(Cl)Cl)cc1` (stereo not drawn), for which the Potency result was “inactive”.

Consider `CN(C)CCC=C1c2ccccc2CCc2ccccc21`, for which the Potency result was “inactive”.

As to `COc1ccccc1OCC(O)COC(N)=O` (stereo not drawn), the Potency entry was “inactive”.

Turning to `CN(C)c1ccc(O)c2c1C[C@H]1C[C@H]3[C@H](N(C)C)C(=O)C(C(N)=O)=C(O)[C@@]3(O)C(=O)C1=C2O`, the Potency entry was “inactive”.

Consider `CNCCCC1c2ccccc2C=Cc2ccccc21`, for which the Potency entry was “inactive”.

As for `CC(C(=O)O)c1cccc(C(=O)c2ccccc2)c1` (stereo not drawn), the Potency entry was “inactive”.

Consider `CC(C)C1CCC(C(=O)N[C@H](Cc2ccccc2)C(=O)O)CC1` (stereo partly drawn), for which the Potency result is “inactive”.

Consider `CNCC[C@@H](Oc1ccccc1C)c1ccccc1`, for which the Potency result is “inactive”.

Regarding `CNCCC(Oc1ccc(C(F)(F)F)cc1)c1ccccc1` (stereo not drawn), the Potency entry was “inactive”.

On to `Cc1oncc1C(=O)Nc1ccc(C(F)(F)F)cc1`, for which the Potency entry was “inactive”.

With `CCCCN1C[C@H](O)[C@@H](O)[C@H](O)[C@H]1CO`, the Potency entry is “inactive”.

For the compound `CN(C)CCc1c[nH]c2ccc(CS(=O)(=O)N3CCCC3)cc12`, the Potency result is “inactive”.

Take `CN1CCC(=C2c3ccccc3C=Cc3ccccc32)CC1`: the Potency entry was “inactive”.

Consider `Cc1nc2n(c(=O)c1CCN1CCC(c3noc4cc(F)ccc34)CC1)CCC[C@H]2O`, for which the Potency entry is “inactive”.

Take `O=C1C(=O)c2ccccc2C(O)=C1C1CCC(c2ccc(Cl)cc2)CC1` (stereo not drawn): the Potency result is “inactive”.

Consider `CNCCCN1c2ccccc2CCc2ccccc21`, for which the Potency result is “inactive”.

`O=P(O)(O)C(O)(Cc1cccnc1)P(=O)(O)O`: the Potency result is “inactive”.

As for `CO/N=C1\CN(c2nc3c(cc2F)c(=O)c(C(=O)O)cn3C2CC2)CC1CN` (stereo not drawn), the Potency result was “inactive”.

`NC(=O)C(c1ccccc1)(c1ccccc1)[C@@H]1CCN(CCc2ccc3c(c2)CCO3)C1`: the Potency entry is “inactive”.

Consider `COc1cc2nc(N3CCN(C(=O)c4ccco4)CC3)nc(N)c2cc1OC`, for which the Potency result is “inactive”.

As to `NC(=O)OCC(COC(N)=O)c1ccccc1`, the Potency result was “inactive”.

`COc1ccccc1OCCNCC(O)COc1cccc2[nH]c3ccccc3c12` (stereo not drawn): the Potency result was “inactive”.

Turning to `NS(=O)(=O)c1cc2c(cc1Cl)NC=NS2(=O)=O`, the Potency entry is “inactive”.

Consider `C1N2CN3CN1CN(C2)C3`, for which the Potency result was “inactive”.

`CC(=O)O[C@]1(C(C)=O)CC[C@H]2[C@@H]3C=C(C)C4=CC(=O)CC[C@]4(C)[C@H]3CC[C@@]21C`: the Potency result was “inactive”.

`CCCC(=O)Nc1ccc(OCC(O)CNC(C)C)c(C(C)=O)c1` (stereo not drawn): the Potency result was “inactive”.

Consider `Cc1cccc(Nc2ccccc2C(=O)O)c1C`, for which the Potency entry is “inactive”.

Consider `CCCc1nc2c(C)cc(-c3nc4ccccc4n3C)cc2n1Cc1ccc(-c2ccccc2C(=O)O)cc1`, for which the Potency result was “inactive”.

Another experiment is described as follows: qHTS for Inhibitors of the Functional Ribonucleoprotein Complex (vRNP) of Lassa (LASV) Arenavirus: Viability assay - alamar blue signal for LASV Primary Screen (AID 1347083). Note: nearly all actives have a fitted effect of over 80% in size. The conditions noted are these: cell viability, alamar blue fluorescence (LASV minigenome counter-screen); series mostly up to 57.5 µM.
As for `CC(C)(O)c1ccccc1CC[C@@H](SCC1(CC(=O)O)CC1)c1cccc(/C=C/c2ccc3ccc(Cl)cc3n2)c1`, the Potency entry is “inactive”.

For `CC[C@@H](CO)NCCN[C@@H](CC)CO`, the Potency result is “inactive”.

Regarding `Fc1ccc([C@@H]2CCNC[C@H]2COc2ccc3c(c2)OCO3)cc1`, the Potency result is “inactive”.

With `Cc1[nH]c(=O)c(C#N)cc1-c1ccncc1`, the Potency result is “inactive”.

As to `CN(C)CCOC(c1ccc(Cl)cc1)c1ccccn1` (stereo not drawn), the Potency entry was “inactive”.

`CCOC(=O)c1ncn2c1CN(C)C(=O)c1cc(F)ccc1-2`: the Potency result is “inactive”.

In the case of `CO/N=C(\C(=O)N[C@@H]1C(=O)N2C(C(=O)O)=C(CSc3nc(=O)c(O)nn3C)CS[C@H]12)c1csc(N)n1`, the Potency entry is “inactive”.

As to `NCCCC(N)CC(=O)NCC1NC(=O)C(CO)NC(=O)C(N)CNC(=O)C(C2CCN=C(N)N2)NC(=O)C(=CNC(N)=O)NC1=O` (stereo not drawn) (H-[Dap]S[Dap](ξβ3hOrn)[ΔAla(3-NHCONH2)][X1]; lactam 1-C; configuration not given here), the activity change, negative = reduced viability is -7.39% [at 0.757 µM].

Take `CO[C@H]1C=CO[C@@]2(C)Oc3c(C)c(O)c4c(O)c(c(/C=N/N5CCN(C)CC5)c(O)c4c3C2=O)NC(=O)/C(C)=C\C=C[C@H](C)[C@H](O)[C@@H](C)[C@@H](O)[C@@H](C)[C@H](OC(C)=O)[C@@H]1C`: the Potency entry is “inactive”.

Consider `CN(C)c1cc(NC(=O)CNC(C)(C)C)c(O)c2c1C[C@@H]1C[C@H]3[C@H](N(C)C)C(=O)C(C(N)=O)=C(O)[C@@]3(O)C(=O)C1=C2O`, for which the Potency result was “inactive”.

For `CCc1ccc(CCOc2ccc(CC3SC(=O)NC3=O)cc2)nc1` (stereo not drawn), the Potency entry is “inactive”.

Turning to `Clc1ccc(C(c2ccccc2Cl)C(Cl)Cl)cc1` (stereo not drawn), the Potency entry was “inactive”.

Regarding `CN(C)CCC=C1c2ccccc2CCc2ccccc21`, the Potency entry is “inactive”.

Take `COc1ccccc1OCC(O)COC(N)=O` (stereo not drawn): the Potency entry was “inactive”.

On to `CN(C)c1ccc(O)c2c1C[C@H]1C[C@H]3[C@H](N(C)C)C(=O)C(C(N)=O)=C(O)[C@@]3(O)C(=O)C1=C2O`, for which the Potency result was “inactive”.

As to `CNCCCC1c2ccccc2C=Cc2ccccc21`, the Potency result is “inactive”.

Regarding `CC(C(=O)O)c1cccc(C(=O)c2ccccc2)c1` (stereo not drawn), the Potency entry was “inactive”.

Regarding `CC(C)C1CCC(C(=O)N[C@H](Cc2ccccc2)C(=O)O)CC1` (stereo partly drawn), the Potency result was “inactive”.

With `CNCC[C@@H](Oc1ccccc1C)c1ccccc1`, the Potency entry is “inactive”.

For `CNCCC(Oc1ccc(C(F)(F)F)cc1)c1ccccc1` (stereo not drawn), the Potency entry was “inactive”.

On to `Cc1oncc1C(=O)Nc1ccc(C(F)(F)F)cc1`, for which the Potency entry is “inactive”.

Consider `CCCCN1C[C@H](O)[C@@H](O)[C@H](O)[C@H]1CO`, for which the Potency entry is “inactive”.

For `CN(C)CCc1c[nH]c2ccc(CS(=O)(=O)N3CCCC3)cc12`, the Potency result was “inactive”.

Regarding `CN1CCC(=C2c3ccccc3C=Cc3ccccc32)CC1`, the Potency result was “inactive”.

With `Cc1nc2n(c(=O)c1CCN1CCC(c3noc4cc(F)ccc34)CC1)CCC[C@H]2O`, the Potency entry is “inactive”.

As for `O=C1C(=O)c2ccccc2C(O)=C1C1CCC(c2ccc(Cl)cc2)CC1` (stereo not drawn), the Potency result is “inactive”.

For the compound `CNCCCN1c2ccccc2CCc2ccccc21`, the Potency entry is “inactive”.

In the case of `O=P(O)(O)C(O)(Cc1cccnc1)P(=O)(O)O`, the Potency entry was “inactive”.

On to `CO/N=C1\CN(c2nc3c(cc2F)c(=O)c(C(=O)O)cn3C2CC2)CC1CN` (stereo not drawn), for which the Potency entry was “inactive”.

With `NC(=O)C(c1ccccc1)(c1ccccc1)[C@@H]1CCN(CCc2ccc3c(c2)CCO3)C1`, the Potency entry is “inactive”.

In the case of `COc1cc2nc(N3CCN(C(=O)c4ccco4)CC3)nc(N)c2cc1OC`, the Potency result is “inactive”.

In the case of `NC(=O)OCC(COC(N)=O)c1ccccc1`, the Potency entry was “inactive”.

For the compound `COc1ccccc1OCCNCC(O)COc1cccc2[nH]c3ccccc3c12` (stereo not drawn), the Potency result is “inactive”.

For the compound `NS(=O)(=O)c1cc2c(cc1Cl)NC=NS2(=O)=O`, the Potency entry was “inactive”.

On to `C1N2CN3CN1CN(C2)C3`, for which the Potency entry was “inactive”.

As to `CC(=O)O[C@]1(C(C)=O)CC[C@H]2[C@@H]3C=C(C)C4=CC(=O)CC[C@]4(C)[C@H]3CC[C@@]21C`, the Potency entry was “inactive”.

Take `CCCC(=O)Nc1ccc(OCC(O)CNC(C)C)c(C(C)=O)c1` (stereo not drawn): the Potency entry was “inactive”.

Turning to `Cc1cccc(Nc2ccccc2C(=O)O)c1C`, the Potency result is “inactive”.

With `CCCc1nc2c(C)cc(-c3nc4ccccc4n3C)cc2n1Cc1ccc(-c2ccccc2C(=O)O)cc1`, the Potency entry was “inactive”.
